Compounds with a hit are over-represented: about 7.4% of the library has one in this group of screens.
SNCA viab count: GF-AFC viability counterscreen for inhibitors of alpha-synuclein gene (SNCA) expression; HEK-293-SNCA-luc viability, GF-AFC fluorescence, 24 h; Potency, µM (titrated, usually from 57.1 µM), for the others: at the highest dose activity change, negative = cytotoxicity, actives largely listed as cytotoxic; 0.12% of 150,000 active; AID 1671193, 2021;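 further: 0% = DMSO-treated cells and -100% = medium-only wells without cells; nearly all actives have a fitted effect of over 30% in size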
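Cytotoxicity counterscreen: after 24 h compound treatment of genome-edited SNCA-luciferase HEK-293 cells, live-cell protease substrate GF-AFC read by fluorescence after 30 min; activity scaled between DMSO (0%) and medium-only (-100%), curves Hill-fitted.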
SNCA expr inh: Primary qHTS assay for inhibitors of alpha-synuclein gene (SNCA) expression; 0.17% of 140,000 active; HEK-293 SNCA-luciferase knock-in, luminescence, 24 h; Potency, µM (doses to about 57.2 µM), without a hit: top-dose activity change, negative = inhibition, actives largely listed as inhibitors;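 further: plate controls were DMSO cells for no effect and cell-free wells for full effect; nearly all actives have a fitted effect of over 45% in size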
NPR1 antag: Natriuretic polypeptide receptor (hNpr1) antagonism - Primary qHTS. 1.6% of 76,000 active. AID 1347048, 2019. Potency, µM (highest dose often 46.3 µM), for the others: at the highest dose activity change, negative = inhibition, usual class: inhibitors. HEK293 hNpr1 GloSensor cGMP, ANP-stimulated luminescence. Atrial natriuretic peptide receptor 1 (Homo sapiens), P16066; calls by dose curve; further: nearly all actives have a fitted effect of over 60% in size
Target sequence (P16066 whole entry, looked up): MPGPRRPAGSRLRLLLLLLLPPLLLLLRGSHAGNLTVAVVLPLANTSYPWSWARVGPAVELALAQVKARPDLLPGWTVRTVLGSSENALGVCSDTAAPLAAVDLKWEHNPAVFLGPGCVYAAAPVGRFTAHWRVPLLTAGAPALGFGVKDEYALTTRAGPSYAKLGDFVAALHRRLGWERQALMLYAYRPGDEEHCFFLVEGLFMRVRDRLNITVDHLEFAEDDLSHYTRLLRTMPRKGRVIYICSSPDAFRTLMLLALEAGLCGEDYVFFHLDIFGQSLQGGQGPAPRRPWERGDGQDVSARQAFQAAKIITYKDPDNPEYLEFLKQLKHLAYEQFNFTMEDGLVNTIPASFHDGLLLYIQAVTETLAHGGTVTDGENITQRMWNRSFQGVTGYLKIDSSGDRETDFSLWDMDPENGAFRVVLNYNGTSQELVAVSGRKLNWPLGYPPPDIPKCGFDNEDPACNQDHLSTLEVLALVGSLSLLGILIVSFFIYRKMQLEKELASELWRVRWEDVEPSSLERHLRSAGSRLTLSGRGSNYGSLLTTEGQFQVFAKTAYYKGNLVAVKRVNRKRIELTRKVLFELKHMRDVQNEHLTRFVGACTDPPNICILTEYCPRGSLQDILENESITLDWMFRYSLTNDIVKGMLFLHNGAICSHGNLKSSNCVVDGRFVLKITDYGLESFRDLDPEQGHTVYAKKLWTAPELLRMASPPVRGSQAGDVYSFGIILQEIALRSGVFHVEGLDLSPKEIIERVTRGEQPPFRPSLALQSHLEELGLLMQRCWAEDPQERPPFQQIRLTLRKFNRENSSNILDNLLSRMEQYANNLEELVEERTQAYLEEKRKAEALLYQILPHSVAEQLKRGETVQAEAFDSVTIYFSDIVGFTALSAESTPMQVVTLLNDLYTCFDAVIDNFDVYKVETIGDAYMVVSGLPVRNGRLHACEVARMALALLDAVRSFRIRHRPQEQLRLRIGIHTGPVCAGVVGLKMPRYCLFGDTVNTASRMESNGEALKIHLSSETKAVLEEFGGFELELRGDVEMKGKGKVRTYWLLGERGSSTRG
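Compound pre-incubated 30 min at room temperature on GloSensor-loaded HEK293 cells stably carrying hNpr1 and the pGS-40F cGMP biosensor. Stimulation uses hNppA at 0.1 nM final; luminescence is taken at baseline and 20 min post-agonist.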
NIH3T3 tox: Cytotoxic Profiling in NIH 3T3 Cell Line of Diverse Libraries Using Quantitative High-Throughput Screening | NIH 3T3 viability, CellTiter-Glo ATP luminescence, 48-72 h | Potency, µM (series often up to 96.7 µM), inactives show at the highest dose activity change, negative = cytotoxicity, hits mostly inhibitors | AID 1345082, 2018 | 4.3% of 94,000 active; further: nearly all actives have a fitted effect of over 55% in size
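First NIH 3T3 cells are plated at 400 cells/well; next compound is pinned in; then plates incubate 48 or 72 hr at 37 °C; finally CellTiter-Glo is added and luminescence read after 10 min.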
HEK293 tox: Cytotoxic Profiling in HEK 293 Cell Line of Diverse Libraries Using Quantitative High-Throughput Screening; HEK 293 viability, ATP luminescence (CellTiter-Glo), 48-72 h; Potency, µM (highest dose often 115 µM), for the others: at the highest dose activity change, negative = cytotoxicity, most hits filed as inhibitors; 6.6% of 94,000 active; AID 1345083, 2018; further: nearly all actives have a fitted effect of over 60% in size
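HEK 293 cells seeded at 250 cells/well were exposed to compound for 48 or 72 hr at 37 degree Celsius. Viability taken as ATP content by CellTiter-Glo luminescence.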
FLuc inh: Firefly luciferase inhibition profiling of diverse chemical library using quantitative high-throughput screening. Luciferin 4-monooxygenase (Photinus pyralis), P08659. purified P. pyralis luciferase, luminescence, biochemical. Potency, µM (top dose mostly 115 µM), most hits filed as inhibitors. 2.5% of 76,000 active; further: nearly all actives have a fitted effect of over 65% in size
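Biochemical qHTS: compound (6-point titration) added to 10uM D-luciferin plus 10uM ATP in Tris acetate pH 7.5 buffer with Mg, Tween-20 and BSA, then purified enzyme at 10nM; light output imaged.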
Active calls of the source: *; i = inactive; ? = inconclusive; · = no result shown; ! = not active in a repeat; [ ] = another dose, or the depositor's remark. Unless noted, the call rests on the fitted dose curve; in most records, active means well fitted curve in the direction sought with a large enough effect; inconclusive means small, poorly fitted or top-dose-only effect, or another doubt; inactive means no such curve, though single readings can be large; an effect the other way counts as inactive or inconclusive. Unless noted, on the % scale 0 is the no-effect control and ±100 the full control effect; potency means the concentration at half of the fitted maximal effect.

SMILES	SNCA viab count	SNCA expr inh	NPR1 antag	NIH3T3 tox	HEK293 tox	FLuc inh
O=C1NC(=NC2CCCC2)C2(CCCN(CC3CCCCC3)C2)N1c1cc(F)cc(F)c1 (stereo not given)	?	-16%	·	28µM*	35µM*	·
CSc1ccc(-c2nc(CN3CCN(C(=O)N(C)C)CC3)c(C)o2)cc1	-1%	33%	?	-19%	?	i
COc1cccc(NC(=O)Cn2c(C)ccc(NC(=O)Nc3ccc(C)cc3)c2=O)c1	-1%	106%	?	?	79µM*	1µM*
COc1ccc(C(=O)NC(C(=O)NC(C)C)C2CCN(C(=O)c3ccccc3)CC2)cc1 (stereo not given)	2%	3%	-4%	-11%	-3%	i
O=C(NCCc1ccc(F)cc1)C1CCCN(Cc2cccc(-c3cccs3)c2)C1 (stereo not given)	·	·	·	?	28µM*!	·
CC(=O)Nc1cccc(-c2ccnc(-c3nnc(C)n3Cc3ccccc3)c2)c1	-3%[87.6 µM]	57%[87.6 µM]	-18%[70.6 µM]	?	?	50µM*
COc1cccc(C(=O)N2CCc3nc(-c4ccccc4)nc(-c4ccc(Cl)cc4)c3C2)c1	1%	0%	5%	?	40µM*	i
CSc1cccc(NC(=O)N[C@H]2CCN(C(=O)c3cccn3C)[C@@H]2C(=O)N[C@@H](Cc2cccs2)C(N)=O)c1	0%	21%	5%	-8%	1%	i
COCCOC1CCN(C(=O)Nc2ccc(C(=O)OC)cc2)CC1	-10%[12.5 µM]	16%	0%	0%	-19%	i
C#CCNC(=O)[C@@H]1Cc2c[nH]c3cccc(c23)[C@H](CC(C)C)N1	-17%[87.6 µM]	-21%[87.6 µM]	-3%[70.6 µM]	100µM*	71µM*	i
COc1cccc(-c2noc(COC(=O)C3=CN(C)S(=O)(=O)N=C3C)n2)c1	3%	-12%	13µM*	?	?	?
CN1CCc2c([nH]c3ccccc23)C12CCN(C(=O)c1ccc(Cn3ccnc3)o1)CC2	-13%[12.5 µM]	14%	1%	-24%	89µM*	i
C=CC(O)CN1CCC(=O)N(Cc2ccccc2)Cc2ccccc21 (stereo not given)	·	·	·	-8%	?	·
O=C1NC(=NC2CCCC2)C2(CCN(CC3CC3)C2)N1c1cc(F)cc(F)c1 (stereo not given)	-14%	-28%	·	?	?	·
CC(=O)Nc1cccc(-c2ncc3c(n2)OCCN(Cc2ccccc2)C3=O)c1	2%[87.6 µM]	15%[87.6 µM]	-1%[70.6 µM]	?	?	?
COc1cccc(CN2CCc3c(cc(C(=O)Nc4cccc(C)c4C)n3C)C2)c1	-4%	140%	6%	?	40µM*	22µM*
Cc1ccc(-c2cn3c(n2)sc2cc(C(=O)NCCCN4CCCCC4)ccc23)cc1	25µM*	?	·	·	·	·
CN(C)c1cccc(C(=O)NC2CCCN(c3cc(-c4ccc(F)cc4)[nH]n3)C2)c1 (stereo not given)	?	27%	-10%	?	?	16µM*
COc1ccc(-n2nc(C3CCN(Cc4ccc(C#N)cc4)CC3)[nH]c2=O)cc1	-28%	6%	-58%	-28%	22µM*	i
Cc1ccc(C(=O)N2CCC3(CC2)CCN(CCc2ccccc2)c2ccccc2O3)cc1	-16%	6%	10%	40µM*	?	i
CCN1c2cc(C(=O)Nc3cccc(OC)c3)ccc2C(=O)N2CCCC21 (stereo not given)	-11%[12.5 µM]	22%	5%	-28%	?	i
c1ccc(COCCCc2nc(C3CCOC3)n[nH]2)cc1 (stereo not given)	-9%	?	10%	i	4%	i
Cc1cnc(C(=O)N2CCN(C(=O)N3CC4CC(C3)[C@H]3CCCC(=O)N3C4)CC2)cn1 (stereo not given in full)	0%	9%	4%	1%	0%	i
Cc1ccc2oc([C@H]3CCN(C(=O)C4CC4)C3)nc2c1	-8%[87.6 µM]	46%[87.6 µM]	5%[70.6 µM]	-19%[174 µM]	?	35µM*
COc1ccc(/C=C/c2ccc3c(c2)C(=O)N2CC[C@H](NC(=O)c4cnccn4)[C@H]2C(=O)N3)cc1	-3%	-7%	-1%	-4%	-6%	7.9µM*
SMILES	SNCA viab count	SNCA expr inh	NPR1 antag	NIH3T3 tox	HEK293 tox	FLuc inh
Cn1nc(C(=O)N2CCC(OCCOc3ccccc3)CC2)c2ccccc21	-4%[12.5 µM]	153%	-1%	?	?	40µM*
Cc1noc(C)c1-c1cc2c(cc(-c3ccccc3)n2C)c(N(C)C)n1	-3%[87.6 µM]	-17%[87.6 µM]	-17%[70.6 µM]	?	?	i
COc1cccc(CNC(=O)c2cccc3c2CCN3C(=O)c2ccc(F)cc2)c1	?	43%	?	?	?	?
COc1ccc(CN2CC[C@H](c3nc4ccc(C)cc4[nH]3)C2)cc1	-4%[87.6 µM]	6%[87.6 µM]	0%[70.6 µM]	79µM*	79µM*	i
COc1ccc(CC(=O)Nc2nc3c(s2)C[C@@H]2[C@](C)(CO)[C@H](O)CC[C@@]2(C)[C@@H]3CC(=O)NCCNC(C)=O)cc1	0%	-19%	1%	2%	-20%	i
O=C1CC2(CCN(C(=O)c3ccccc3F)CC2)Oc2cc(Cl)ccc21	6%	-8%	-23%	?	?	i
O=C(CN1Cc2nc(Nc3ccc(C(F)(F)F)cc3)ccc2OCC1=O)N1CCCC1	?	?	-16%[70.6 µM]	50µM*	79µM*	i
COc1ccccc1-c1cccc(CN2CCC(NC(=O)Nc3ccc(C)c(F)c3)CC2)c1	-24%	-27%	·	20µM*	10µM*	·
COc1ccc(-c2ccccc2C(=O)NCC(C)C)nn1	·	·	·	-1%[138 µM]	-5%[172 µM]	·
Cc1nc(CN2Cc3nc(-c4ccccc4F)ccc3OCC2=O)cs1	2%[87.6 µM]	0%[87.6 µM]	1%[70.6 µM]	?	?	i
COc1cc(NC(=O)Cn2c(-c3cnccn3)nc(C)c(C)c2=O)cc(OC)c1	-6%	15%	-13%	-29%	6%	i
CC1CCc2nn3ccn(CC(=O)Nc4ccc(C(F)(F)F)cc4)c(=O)c3c2C1 (stereo not given)	-13%	?	-6%	?	?	i
CN(C)C[C@@H]1CN(c2ncccn2)C[C@H]1NC(=O)c1ccc2cc[nH]c2c1	-8%	?	2%	-13%	i	i
Cc1cccc(-c2ccccc2CN)c1	-2%[87.6 µM]	18%[87.6 µM]	·	-13%[138 µM]	-27%[172 µM]	·
O=C(Nc1ccc(F)cc1)c1ccn2nccc2c1	1%[87.6 µM]	144%[87.6 µM]	-9%[70.6 µM]	-26%[138 µM]	?	50µM*
COc1ccc(-c2cc(N3CCOCC3=O)c3cncn3c2)cc1OC	-8%[87.6 µM]	7%[87.6 µM]	1%[70.6 µM]	?	-7%[172 µM]	i
